# Test results as given in PubChem BioAssay AID1347428 (National Center for Advancing Translational Sciences (NCATS), 2020).
# The campaign covered roughly 91,000 compounds. About 290 (0.32%) were called active. Another 7% or so got no clear call; they are omitted. The call rests on the fitted dose curve; in most records, active means well fitted inhibition curve with a large enough effect; inconclusive means small, poorly fitted or top-dose-only effect; inactive means no such curve, though single readings can be large or run the other way. Many of the other results were omitted from the sample, so actives are more common in it than they were.
# Biological target: Single-stranded DNA cytosine deaminase (Homo sapiens) (UniProt Q9GZX7)
# Sequence (Q9GZX7 whole entry, looked up): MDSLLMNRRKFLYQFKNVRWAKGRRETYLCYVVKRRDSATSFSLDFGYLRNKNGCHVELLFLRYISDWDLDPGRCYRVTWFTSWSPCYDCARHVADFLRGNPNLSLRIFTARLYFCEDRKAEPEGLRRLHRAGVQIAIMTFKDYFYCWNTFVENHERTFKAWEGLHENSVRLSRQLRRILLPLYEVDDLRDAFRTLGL
# Experiment: Primary qHTS assay for inhibitors of Activation Induced Cytidine Deaminase (AID): AID signal; further: nearly all actives have a fitted effect of over 25% in size
# Conditions: AID deamination FRET fluorescence, UDG-coupled, 4 h; series mostly up to 115 µM; activity change, negative = inhibition: at the top concentration
# Excerpt: Assay Provider (PI) Patricia Gearhart Ph.D.
# National Institute on Aging
# National Institute of Health (NIH), Bethesda, MD
# Assay Provider (PI) Rahul Kohli Ph.D.
# Perelman School of Medicine
# University of Pennsylvania, Philadelphia, PA
# Activation-Induced Deaminase (AID) is a cytosine deaminase which converts cytosine into uracil within stretches of ssDNA. The presence of uracil in DNA initiates a cascade of mutagenic DNA repair to introduce point mutations and DNA double strand breaks. Specific targeting of AID to the immunoglobulin heavy chain loci (Igh) promotes mutagenesis in the antibody variable region for somatic hypermutation (SHM) or switch regions leading to class switch recombination (CSR). However, AID also plays a role in accumulating unnecessary mutations across the genome. Mis-targeting of AID results in the initiation of tumor development and leads to greater drug resistance among cancer cells when continually expressed. To identify an AID inhibitor, a small molecule library will be screened in collaboration with NCATS core facility at NIH. To confirm biological function, inhibitors will be examined in an in vitro murine B-cell activation assay and subsequent secondary validation screens. Top molecules will be further screened to identify inhibitory efficacy against a wild type primary splenocytes assay. Using these approaches, we hope to identify a small molecule with great efficacy and low toxicity for use as a molecular probe to further characterize AID's intricacies, or even as a therapeutic.
# A FRET based analysis of cytosine deamination, was developed to identify potential inhibitors of AID catalytic activity. This screen has two signal output, Read 1 evaluates the AID inhibition response. The second readout (Read 2) evaluates UDG response and is uses as a counterscreen to exclude false positive inhibitors. Inhibition in AID and inactivity in the UDG signal is the desired outcome for this assay.
# SEQUENCE No. (e.g., 1, 2, 3, etc.); […] (e.g., Cells, Incubation, Reagent, etc.); VALUE; DESCRIPTION
# 1a; Reagent; 3 uL; [4/3x] 1 uM AID/2.67 U/mL UDG
# 1b; Reagent; 3 uL; 2 U/mL UDG
# 1c; Reagent; 3 uL; 1 uM AID
# 2a; Compound; 46 nL; Follow-up plates (0.64 uM - 10 mM)
# 2b; Control; 46 nL; ATA ([…] - 10 mM)
# 3; Time; 10 min; incubation at room temperature
# 5; Time; 4 hr; incubation at room temperature
# 6; Reagent; 4 uL; [2x] 250 mM NaOH
# 7; Time; 15 sec; centrifuge at 1000 rpm
# 8; Time; 30 min; incubation at room temperature
# 9a; Detection; fluorescence (Read 1: AID); EnVision (PerkinElmer) plate reader, 540 excitation and 590 emission filters
# 9b; Detection; fluorescence (Read 2: UDG); EnVision (PerkinElmer) plate reader, 560 excitation and 665 emission filters
# NOTES (numbers refer to sequence above)
# 1a; Reagents were dispensed in a medium-binding black solid-bottom Greiner plates (789176F) using a BioRptr liquid dispenser. Dispense 3 uL of [4/3x] 1 uM AID (provided by Kohli lab) and [4/3x] 2 U/mL UDG (NEB M0280L) into columns 1, 2, 5 to 48.
# 1b; Dispense 3 uL of [4/3x] 2 U/mL UDG into column 3.
# 1c; Dispense 3 uL of [4/3x] 1 uM AID into column 4.
# 2a; Compound (7-points [uM] (0.64; 3.2; 16; 80; 400; 2,000; 10,000; 20,000) double pin-transferred (Dip Factor = 2) using the Kalypsys (Wako USA) pintool equipped with a 1536 pinhead for a final concentration range of 7.32 nM - 114 uM. […]
# 9a; Fluorescence signal (column label AID) was read using the EnVision plate reader. […]
# On the % scale 0 is the no-effect control and ±100 the full control effect; potency means the concentration at half of the fitted maximal effect.
SMILES,Potency,"activity change, negative = inhibition"
COc1cccc(CNCCc2ccccc2)c1,–,0.963% (inactive)
COC1CC(OC2CCC3(C=O)[C@H]4CCC5(C)C(C6=CC(=O)OC6)CCC5(O)[C@@H]4CCC3(O)C2)OC(C)C1O (stereo not given in full),–,5.64% (inactive)
CC(=O)c1c(O)c(C)c(O)c(Cc2c(O)c3c(c(C(=O)/C=C/c4ccccc4)c2O)OC(C)(C)C=C3)c1O,28.2 µM (active),–
O=C(O)CCS(=O)(=O)C(Cl)Cl,–,2.04% (inactive)
Cc1cccc2c(CCN)c[nH]c12,–,1.94% (inactive)
